In PubChem BioAssay AID1159580 (chemical genetic matrix, 2015):
Out of some 5,500 compounds screened, about 2,000 (36%) were called active. Inconclusive results (about 18%) are left out. No stated cut-off is given here; in the data, active means normalized growth mostly below about 0.91 (no sharp cut-off); inconclusive means no clear call, values can overlap the other calls; inactive means mostly above about 0.92. The list shows a part of the results.

Assay: chemical genetic growth profiling, strain panel (AID 1159580);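 further: tested at 20 µM; growth read once vehicle control cultures reached saturation at 30 °C; 1 = growth at the plate median or of vehicle wells; lower values mean less growth of the strain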
Conditions: growth OD

Measured: normalized growth

CC(=O)OCC(=O)[C@@]1(O)[C@H](OC(C)=O)CC2C3CCC4=CC(=O)C=C[C@]4(C)[C@@]3(F)[C@@H](O)C[C@@]21C (some centres not stated)
inactive: S. cerevisiae deletion strains, locus YJR066W, strain TOR1, active compounds read low 0.935 | S. cerevisiae deletion strains, locus YKL009W, strain mrt4, active compounds read low 0.993 | S. cerevisiae deletion strains, locus YKL068W, active compounds read low 0.994 | S. cerevisiae deletion strains, locus YKL085W, strain MDH1 (second series), active compounds read low 1 | S. cerevisiae deletion strains, locus YKL085W, strain MDH1, active compounds read low 1 | S. cerevisiae deletion strains, locus YKL160W, strain elf1, active compounds read low 1.02 | S. cerevisiae deletion strains, locus YKL190W, strain CNB1, active compounds read low 0.996 | S. cerevisiae deletion strains, locus YKR001C, strain vps1, active compounds read low 0.999 | S. cerevisiae deletion strains, locus YKR026C, strain gcn3, active compounds read low 0.993 | S. cerevisiae deletion strains, locus YKR091W, strain srl3, active compounds read low 0.986 | S. cerevisiae deletion strains, locus YLL001W, strain dnm1, active compounds read low 1.03 | S. cerevisiae deletion strains, locus YLL026W, active compounds read low 1 | S. cerevisiae deletion strains, locus YLL041C, strain sdh2, active compounds read low 0.985 | S. cerevisiae deletion strains, locus YLR027C, strain aat2, active compounds read low 1.01 | S. cerevisiae deletion strains, locus YLR039C, strain RIC1, active compounds read low 0.995 | S. cerevisiae deletion strains, locus YLR058C, strain SHM2, active compounds read low 0.98 | S. cerevisiae deletion strains, locus YLR102C, strain apc9, active compounds read low 0.999 | S. cerevisiae deletion strains, locus YLR113W, strain HOG1, active compounds read low 0.98 | S. cerevisiae deletion strains, locus YLR221C, strain rsa3, active compounds read low 0.956 | S. cerevisiae deletion strains, locus YLR258W, strain gsy2, active compounds read low 0.982 | S. cerevisiae deletion strains, locus YLR262C, strain YPT6 (second series), active compounds read low 1.01 | S. cerevisiae deletion strains, locus YLR262C, strain YPT6, active compounds read low 0.974 | S. cerevisiae deletion strains, locus YLR268W, strain sec22, active compounds read low 1.06 | S. cerevisiae deletion strains, locus YLR320W, strain mms22, active compounds read low 0.97 | S. cerevisiae deletion strains, locus YLR330W, strain CHS5, active compounds read low 0.993 | S. cerevisiae deletion strains, locus YLR342W, strain FKS1 (second series), active compounds read low 1.01 | S. cerevisiae deletion strains, locus YLR342W, strain FKS1, active compounds read low 1.02 | S. cerevisiae deletion strains, locus YLR357W, strain rsc2, active compounds read low 0.974 | S. cerevisiae deletion strains, locus YLR370C, strain arc18, active compounds read low 0.99 | S. cerevisiae deletion strains, locus YLR371W, strain rom2, active compounds read low 0.983 | S. cerevisiae deletion strains, locus YLR384C, strain iki3, active compounds read low 0.996 | S. cerevisiae deletion strains, locus YLR418C, strain cdc73, active compounds read low 1 | S. cerevisiae deletion strains, locus YML016C, strain PPZ1, active compounds read low 0.996 | S. cerevisiae deletion strains, locus YML032C, strain rad52, active compounds read low 1.01 | S. cerevisiae deletion strains, locus YML120C, strain ndi1, active compounds read low 1 | S. cerevisiae deletion strains, locus YML124C, strain tub3, active compounds read low 0.991 | S. cerevisiae deletion strains, locus YMR058W, strain fet3, active compounds read low 0.991 | S. cerevisiae deletion strains, locus YMR078C, strain ctf18, active compounds read low 0.987 | S. cerevisiae deletion strains, locus YMR125W, strain sto1, active compounds read low 0.983 | S. cerevisiae deletion strains, locus YMR129W, active compounds read low 0.967 | S. cerevisiae deletion strains, locus YMR205C, strain PFK2, active compounds read low 1.02 | S. cerevisiae deletion strains, locus YMR223W, strain ubp8, active compounds read low 0.98 | S. cerevisiae deletion strains, locus YMR231W, strain pep5, active compounds read low 1 | S. cerevisiae deletion strains, locus YMR263W, strain SAP30, active compounds read low 0.991 | S. cerevisiae deletion strains, locus YMR307W, strain GAS1, active compounds read low 1 | S. cerevisiae deletion strains, locus YNL067W, strain RPL9B, active compounds read low 0.998 | S. cerevisiae deletion strains, locus YNL071W, strain lat1, active compounds read low 0.974 | S. cerevisiae deletion strains, locus YNL183C, strain NPR1, active compounds read low 0.949 | S. cerevisiae deletion strains, locus YNL209W, strain ssb2, active compounds read low 0.986 | S. cerevisiae deletion strains, locus YNL233W, strain BNI4, active compounds read low 0.986 | S. cerevisiae deletion strains, locus YNL248C, strain rpa49, active compounds read low 0.937 | S. cerevisiae deletion strains, locus YNL250W, strain rad50, active compounds read low 0.985 | S. cerevisiae deletion strains, locus YNL271C, strain bni1, active compounds read low 0.997 | S. cerevisiae deletion strains, locus YNL298W, strain CLA4, active compounds read low 1 | S. cerevisiae deletion strains, locus YNL307C, strain MCK1, active compounds read low 0.998 | S. cerevisiae deletion strains, locus YNL322C, strain KRE1 (second series), active compounds read low 0.998 | S. cerevisiae deletion strains, locus YNR049C, strain mso1, active compounds read low 0.979 | S. cerevisiae deletion strains, locus YNR052C, strain pop2, active compounds read low 1 | S. cerevisiae deletion strains, locus YOL006C, strain TOP1, active compounds read low 0.959 | S. cerevisiae deletion strains, locus YOL012C, strain htz1 1.14 | S. cerevisiae deletion strains, locus YOL147C, strain pex11, active compounds read low 0.994 | S. cerevisiae deletion strains, locus YOR001W, strain rrp6, active compounds read low 1 | S. cerevisiae deletion strains, locus YOR061W, strain CKA2, active compounds read low 0.963 | S. cerevisiae deletion strains, locus YOR069W, strain VPS5, active compounds read low 0.993 | S. cerevisiae deletion strains, locus YOR070C, strain gyp1, active compounds read low 0.989 | S. cerevisiae deletion strains, locus YOR080W, strain dia2, active compounds read low 0.997 | S. cerevisiae deletion strains, locus YOR083W, strain WHI5, active compounds read low 1.01 | S. cerevisiae deletion strains, locus YOR106W, strain vam3, active compounds read low 1.02 | S. cerevisiae deletion strains, locus YOR136W, strain idh2, active compounds read low 0.981 | S. cerevisiae deletion strains, locus YOR144C, strain elg1, active compounds read low 0.998 | S. cerevisiae deletion strains, locus YOR184W, strain ser1, active compounds read low 0.986 | S. cerevisiae deletion strains, locus YOR231W, strain MKK1, active compounds read low 0.982 | S. cerevisiae deletion strains, locus YOR265W, strain rbl2, active compounds read low 0.982 | S. cerevisiae deletion strains, locus YOR270C, strain vph1, active compounds read low 0.973 | S. cerevisiae deletion strains, locus YOR290C, strain snf2, active compounds read low 0.952 | S. cerevisiae deletion strains, locus YOR316C, strain cot1, active compounds read low 0.993 | S. cerevisiae deletion strains, locus YPL051W, strain arl3, active compounds read low 1.01 | S. cerevisiae deletion strains, locus YPL078C, strain atp4, active compounds read low 1.02 | S. cerevisiae deletion strains, locus YPL106C, strain sse1, active compounds read low 0.982 | S. cerevisiae deletion strains, locus YPL240C, strain hsp82, active compounds read low 1 | S. cerevisiae deletion strains, locus YPL256C, strain CLN2, active compounds read low 0.969 | S. cerevisiae deletion strains, locus YPR119W, strain clb2, active compounds read low 0.998 | S. cerevisiae deletion strains, locus YPR141C, strain kar3, active compounds read low 0.982 | S. cerevisiae deletion strains, locus YPR163C, strain tif3, active compounds read low 0.985 | S. cerevisiae deletion strains, locus YPR167C, strain met16, active compounds read low 0.992 | S. cerevisiae deletion strains, strain wtn01, active compounds read low 1 | S. cerevisiae strains, strain wild type, active compounds read low 0.983
